# PubChem BioAssay AID1159580 (chemical genetic matrix, 2015)
# About 2,000 (36%) of roughly 5,500 compounds were called active. Not shown: some 18% with an inconclusive outcome. The list shows a part of the results. Unmarked numbers belong to inactive results. Cut-off read from the data, not from the text of the source: active = normalized growth mostly below about 0.91 (no sharp cut-off); inconclusive = no clear call, values can overlap the other calls; inactive = mostly above about 0.92.
# Test: chemical genetic growth profiling, strain panel (AID 1159580);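 note: tested at 20 µM; growth read once vehicle control cultures reached saturation at 30 °C; 1 = growth at the plate median or of vehicle wells; lower values mean less growth of the strain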
# Details: growth OD
structure (smiles),measurement,setting,value
COc1cc(O)c2c(=O)c(O)c(-c3ccc(O)c(O)c3)oc2c1,normalized growth,"S. cerevisiae deletion strains, locus YJR075W, strain HOC1, hits give low values",0.987
same,normalized growth,"S. cerevisiae deletion strains, locus YKL009W, strain mrt4, hits give low values",1.02
same,normalized growth,"S. cerevisiae deletion strains, locus YKL068W, hits give low values",1
same,normalized growth,"S. cerevisiae deletion strains, locus YKL085W, strain MDH1 (second series), hits give low values",0.994
same,normalized growth,"S. cerevisiae deletion strains, locus YKL085W, strain MDH1, hits give low values",0.994
same,normalized growth,"S. cerevisiae deletion strains, locus YKL160W, strain elf1, hits give low values",0.84 (active)
same,normalized growth,"S. cerevisiae deletion strains, locus YKL190W, strain CNB1, hits give low values",0.997
same,normalized growth,"S. cerevisiae deletion strains, locus YKR001C, strain vps1, hits give low values",0.996
same,normalized growth,"S. cerevisiae deletion strains, locus YKR026C, strain gcn3, hits give low values",0.945
same,normalized growth,"S. cerevisiae deletion strains, locus YKR091W, strain srl3, hits give low values",0.961
same,normalized growth,"S. cerevisiae deletion strains, locus YLL001W, strain dnm1, hits give low values",0.782 (active)
same,normalized growth,"S. cerevisiae deletion strains, locus YLL026W, hits give low values",0.934
same,normalized growth,"S. cerevisiae deletion strains, locus YLL041C, strain sdh2, hits give low values",0.928
same,normalized growth,"S. cerevisiae deletion strains, locus YLR027C, strain aat2, hits give low values",0.843 (active)
same,normalized growth,"S. cerevisiae deletion strains, locus YLR039C, strain RIC1, hits give low values",0.785
same,normalized growth,"S. cerevisiae deletion strains, locus YLR058C, strain SHM2, hits give low values",0.827 (active)
same,normalized growth,"S. cerevisiae deletion strains, locus YLR102C, strain apc9, hits give low values",1.02
same,normalized growth,"S. cerevisiae deletion strains, locus YLR221C, strain rsa3, hits give low values",0.779 (active)
same,normalized growth,"S. cerevisiae deletion strains, locus YLR258W, strain gsy2, hits give low values",0.854 (active)
same,normalized growth,"S. cerevisiae deletion strains, locus YLR262C, strain YPT6 (second series), hits give low values",0.565 (active)
same,normalized growth,"S. cerevisiae deletion strains, locus YLR262C, strain YPT6, hits give low values",0.91
same,normalized growth,"S. cerevisiae deletion strains, locus YLR268W, strain sec22, hits give low values",0.968
same,normalized growth,"S. cerevisiae deletion strains, locus YLR320W, strain mms22, hits give low values",0.758 (active)
same,normalized growth,"S. cerevisiae deletion strains, locus YLR330W, strain CHS5, hits give low values",0.99
same,normalized growth,"S. cerevisiae deletion strains, locus YLR342W, strain FKS1 (second series), hits give low values",0.898
same,normalized growth,"S. cerevisiae deletion strains, locus YLR342W, strain FKS1, hits give low values",0.643 (active)
same,normalized growth,"S. cerevisiae deletion strains, locus YLR357W, strain rsc2, hits give low values",0.678 (active)
same,normalized growth,"S. cerevisiae deletion strains, locus YLR370C, strain arc18, hits give low values",0.813 (active)
same,normalized growth,"S. cerevisiae deletion strains, locus YLR371W, strain rom2, hits give low values",0.962
same,normalized growth,"S. cerevisiae deletion strains, locus YLR384C, strain iki3, hits give low values",0.936
same,normalized growth,"S. cerevisiae deletion strains, locus YLR418C, strain cdc73, hits give low values",0.957
same,normalized growth,"S. cerevisiae deletion strains, locus YML016C, strain PPZ1, hits give low values",0.915 (active)
same,normalized growth,"S. cerevisiae deletion strains, locus YML032C, strain rad52, hits give low values",1.02
same,normalized growth,"S. cerevisiae deletion strains, locus YML120C, strain ndi1, hits give low values",0.879 (active)
same,normalized growth,"S. cerevisiae deletion strains, locus YML124C, strain tub3, hits give low values",1.02
same,normalized growth,"S. cerevisiae deletion strains, locus YMR058W, strain fet3, hits give low values",0.247 (active)
same,normalized growth,"S. cerevisiae deletion strains, locus YMR078C, strain ctf18, hits give low values",1.02
same,normalized growth,"S. cerevisiae deletion strains, locus YMR125W, strain sto1, hits give low values",1
same,normalized growth,"S. cerevisiae deletion strains, locus YMR129W, hits give low values",0.927
same,normalized growth,"S. cerevisiae deletion strains, locus YMR205C, strain PFK2, hits give low values",0.658 (active)
same,normalized growth,"S. cerevisiae deletion strains, locus YMR223W, strain ubp8, hits give low values",1
same,normalized growth,"S. cerevisiae deletion strains, locus YMR231W, strain pep5, hits give low values",0.874 (active)
same,normalized growth,"S. cerevisiae deletion strains, locus YMR307W, strain GAS1, hits give low values",0.768
same,normalized growth,"S. cerevisiae deletion strains, locus YNL067W, strain RPL9B, hits give low values",0.953
same,normalized growth,"S. cerevisiae deletion strains, locus YNL071W, strain lat1, hits give low values",0.919
same,normalized growth,"S. cerevisiae deletion strains, locus YNL128W, strain TEP1, hits give low values",0.935
same,normalized growth,"S. cerevisiae deletion strains, locus YNL209W, strain ssb2, hits give low values",0.452 (active)
same,normalized growth,"S. cerevisiae deletion strains, locus YNL233W, strain BNI4, hits give low values",0.894
same,normalized growth,"S. cerevisiae deletion strains, locus YNL248C, strain rpa49, hits give low values",0.889
same,normalized growth,"S. cerevisiae deletion strains, locus YNL250W, strain rad50, hits give low values",0.986
same,normalized growth,"S. cerevisiae deletion strains, locus YNL271C, strain bni1, hits give low values",0.998
same,normalized growth,"S. cerevisiae deletion strains, locus YNL298W, strain CLA4, hits give low values",1.01
same,normalized growth,"S. cerevisiae deletion strains, locus YNL307C, strain MCK1, hits give low values",1.02
same,normalized growth,"S. cerevisiae deletion strains, locus YNL322C, strain KRE1 (second series), hits give low values",0.967
same,normalized growth,"S. cerevisiae deletion strains, locus YNL322C, strain KRE1, hits give low values",0.952
same,normalized growth,"S. cerevisiae deletion strains, locus YNR049C, strain mso1, hits give low values",0.947
same,normalized growth,"S. cerevisiae deletion strains, locus YNR052C, strain pop2, hits give low values",0.991
same,normalized growth,"S. cerevisiae deletion strains, locus YOL006C, strain TOP1, hits give low values",0.624
same,normalized growth,"S. cerevisiae deletion strains, locus YOL012C, strain htz1",0.669
same,normalized growth,"S. cerevisiae deletion strains, locus YOL147C, strain pex11, hits give low values",1.01
same,normalized growth,"S. cerevisiae deletion strains, locus YOR001W, strain rrp6, hits give low values",0.845 (active)
same,normalized growth,"S. cerevisiae deletion strains, locus YOR061W, strain CKA2, hits give low values",0.934
same,normalized growth,"S. cerevisiae deletion strains, locus YOR069W, strain VPS5, hits give low values",0.966
same,normalized growth,"S. cerevisiae deletion strains, locus YOR070C, strain gyp1, hits give low values",0.878 (active)
same,normalized growth,"S. cerevisiae deletion strains, locus YOR080W, strain dia2, hits give low values",0.813 (active)
same,normalized growth,"S. cerevisiae deletion strains, locus YOR083W, strain WHI5, hits give low values",0.749 (active)
same,normalized growth,"S. cerevisiae deletion strains, locus YOR106W, strain vam3, hits give low values",0.407 (active)
same,normalized growth,"S. cerevisiae deletion strains, locus YOR136W, strain idh2, hits give low values",1.01
same,normalized growth,"S. cerevisiae deletion strains, locus YOR144C, strain elg1, hits give low values",1.02
same,normalized growth,"S. cerevisiae deletion strains, locus YOR184W, strain ser1, hits give low values",0.993
same,normalized growth,"S. cerevisiae deletion strains, locus YOR265W, strain rbl2, hits give low values",0.883 (active)
same,normalized growth,"S. cerevisiae deletion strains, locus YOR270C, strain vph1, hits give low values",0.484 (active)
same,normalized growth,"S. cerevisiae deletion strains, locus YOR290C, strain snf2, hits give low values",0.701 (active)
same,normalized growth,"S. cerevisiae deletion strains, locus YOR316C, strain cot1, hits give low values",1.05
same,normalized growth,"S. cerevisiae deletion strains, locus YPL051W, strain arl3, hits give low values",0.521 (active)
same,normalized growth,"S. cerevisiae deletion strains, locus YPL078C, strain atp4, hits give low values",0.796 (active)
same,normalized growth,"S. cerevisiae deletion strains, locus YPL106C, strain sse1, hits give low values",0.77 (active)
same,normalized growth,"S. cerevisiae deletion strains, locus YPL240C, strain hsp82, hits give low values",0.83 (active)
same,normalized growth,"S. cerevisiae deletion strains, locus YPL241C, strain CIN2, hits give low values",0.989
same,normalized growth,"S. cerevisiae deletion strains, locus YPR119W, strain clb2, hits give low values",1.03
same,normalized growth,"S. cerevisiae deletion strains, locus YPR141C, strain kar3, hits give low values",0.997
same,normalized growth,"S. cerevisiae deletion strains, locus YPR163C, strain tif3, hits give low values",1.01
same,normalized growth,"S. cerevisiae deletion strains, locus YPR167C, strain met16, hits give low values",1
same,normalized growth,"S. cerevisiae deletion strains, strain wtn01, hits give low values",0.996
same,normalized growth,"S. cerevisiae strains, strain wild type, hits give low values",0.929
